# The supplement of paper PMC8540655
# A number with no mark means an inactive call.
# System: Aedes aegypti larvae
# Test: larval motility relative to same well at 0 h (fraction); higher = more motile (less active compound), active = 0.4 or less
# Conditions: 10 µM
# Procedure, shortened: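 Larvae (Aedes aegypti, hatched in pond salt solution with yeast at 25 °C and taken 18–24 h later) were plated at about 10 per 100 µL well. Compounds at 10 µM in 1% v/v DMSO were imaged with INVAPP at 0, 2 and 24 h, alongside solvent and larvicide controls on each plate. Reported relative motility is each well's score over its own starting score, as a median of three independent larval batches.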
Structure (SMILES),larval motility (2 h),larval motility (24 h)
O=C1NC(=S)N/C1=C\c1cc(Br)cc(Br)c1O,0.761,0.843
CO/N=C(\C(=O)N[C@@H]1C(=O)N2C(C(=O)OCOC(=O)C(C)(C)C)=C(/C=C\c3scnc3C)CS[C@H]12)c1csc(N)n1,1.51,1.18
Cc1ccc(S(=O)(=O)Nc2cccc3cccnc23)cc1,1.02,0.566
O=C(N[C@H](CCS)C(=O)N[C@H](Cc1ccccc1)C(=O)O)c1cc2ccccc2[nH]1,1.47,1.56
O=C1C=C(c2ccccc2)S(=O)(=O)c2ccccc21,0.748,1.01
COc1ccc(NC(=O)CC2Sc3ncnn3C2=O)cc1 (stereo not given),0.728,0.333 (active)
COc1cc(NCc2ccc3nc(N)nc(N)c3c2C)cc(OC)c1OC,0.5,0.356 (active)
O=C(NN1C(=O)[C@@H]2C3C=CC([C@H]4C[C@@H]34)[C@@H]2C1=O)c1ccc(C(F)(F)F)cc1,0.844,0.599
CC(C)Oc1ccc(-c2nc(-c3cccc4c3CC[C@@H]4NCCO)no2)cc1C#N,1.2,1.25
O=[N+]([O-])/C(Br)=C/c1ccc(Br)o1,1.13,0.796
O=C(Nc1nnc(-c2ccc(Cl)cc2)o1)c1nc2ccccc2s1,0.919,1.05
CC(C)c1ccc(COc2cccc(-c3cc(S(C)=O)c(C#N)c(=O)[nH]3)c2)cc1 (stereo not given),0.682,0.447
CS(=O)(=O)c1ccc(Oc2ccc(Cl)cc2)cc1,0.907,1.02
COc1ccc2nc(-c3ccccc3)cc(O)c2c1,1.08,0.908
NC1C2CC3CC(C2)CC1C3 (stereo not given),0.973,1.31
CN(C)[C@@H]1C(=O)C(C(N)=O)=C(O)[C@@]2(O)C(=O)C3=C(O)c4c(O)c(NC(=O)CN5CCCC5)cc(F)c4C[C@H]3C[C@@H]12,0.841,1.78
Nc1nnc(-c2ccc(Cl)cc2)s1,0.916,0.877
N=c1n(CCN2CCCCC2)c2ccccc2n1CC(O)COc1ccc(Cl)cc1Cl (stereo not given),1.02,0.502

Structure (SMILES),larval motility (2 h),larval motility (24 h)
O=C(Cc1ccccc1F)Nc1nc2ccccc2[nH]1,0.888,0.669
O=C(CCc1ccc2c(c1)OCO2)NCc1ccc(-c2ccccc2F)cc1,0.778,0.677
CCOc1noc2cc(OCCC3CCN(c4ccc(C)nn4)CC3)ccc12,0.793,1.06
Cc1oncc1C(=O)Nc1ccc(C(F)(F)F)cc1,0.743,0.744
CC(=O)N1c2ccccc2NC2=C(C(=O)CC(C)(C)C2)C1c1ccc(OCc2ccccc2)cc1 (stereo not given),1.49,1.55
CC(C)/N=c1\cc2n(-c3ccc(Cl)cc3)c3ccccc3nc-2cc1Nc1ccc(Cl)cc1,0.957,0.786
CN(Cc1ccc(C(C)(C)C)cc1)Cc1cccc2ccccc12,0.508,0.64
c1ccc(Cn2c(-c3ccccn3)nc3ccccc32)cc1,1.19,1.02
CCc1ccccc1OCCN1CCCCCC1,1.18,1.21
CCNC(=O)Nc1cn2c(-c3ncc(CC)cn3)cc(-c3cccnc3)cc2n1,0.892,0.894
CCCCCCC1c2ccc(O)cc2Oc2cc(O)ccc21,0.468,0.989
Cc1cc(O)c2c(c1)C(=O)c1c(I)c(O)c(I)c(O)c1C2=O,0.851,1.08
Clc1ccc(Cn2c(CN3CCCC3)nc3ccccc32)cc1,1.09,1.28
N=C(N)NCCCCC(=O)Nc1cc(C(F)(F)F)cc(NC(=O)c2cc(C(=O)Nc3cc(C(F)(F)F)cc(NC(=O)CCCCNC(=N)N)c3O[C@@H]3CCNC3)ncn2)c1O[C@@H]1CCNC1,0.425,0.764
CC[C@@]1(O)C(=O)OCc2c1cc1n(c2=O)Cc2cc3c(CN(C)C)c(O)ccc3nc2-1,0.831,0.876
Nc1ccc2oc(=O)ccc2c1I,0.518,0.509
Cc1ccn2c(C(=O)NCc3ccccc3)c(C)nc2c1,1.47,2.35
